Reference: PubChem BioAssay (NCI)
The panel holds about 83,000 compounds, 20% with a hit somewhere; the sample as a whole holds those more often.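 Cells were grown in 96-well plates and exposed to the test compound at a single concentration for 48 hours; results are reported as percent growth, with values below 10 considered active.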 A number with no mark means an inactive call. Active and inactive are the calls of the source.

Legend:
Assay in all cases: NCI-60 one-dose screen, 48 h (100 = growth as untreated, 0 = no growth, -100 = all killed)
Settings in all cases: 10 µM unless noted
DU-145 prostate = system: DU-145 prostate
K-562 leukemia = system: K-562 leukemia
MALME-3M melanoma = system: MALME-3M melanoma
MDA-MB-231 breast = system: MDA-MB-231 breast
RXF 393 renal = system: RXF 393 renal
SF-268 CNS = system: SF-268 CNS
SF-295 CNS = system: SF-295 CNS
SF-539 CNS = system: SF-539 CNS
UACC-257 melanoma = system: UACC-257 melanoma
M14 melanoma = system: M14 melanoma
HCT-15 colon = system: HCT-15 colon
HT29 colon = system: HT29 colon
SNB-75 CNS = system: SNB-75 CNS
SNB-19 CNS = system: SNB-19 CNS
U251 CNS = system: U251 CNS
PC-3 prostate = system: PC-3 prostate
SK-MEL-5 melanoma = system: SK-MEL-5 melanoma
UACC-62 melanoma = system: UACC-62 melanoma
LOX IMVI melanoma = system: LOX IMVI melanoma
SK-MEL-28 melanoma = system: SK-MEL-28 melanoma

SMILES | growth (DU-145 prostate) | growth (K-562 leukemia) | growth (MALME-3M melanoma) | growth (MDA-MB-231 breast) | growth (RXF 393 renal) | growth (SF-268 CNS) | growth (SF-295 CNS) | growth (SF-539 CNS) | growth (UACC-257 melanoma) | growth (M14 melanoma) | growth (HCT-15 colon) | growth (HT29 colon) | growth (SNB-75 CNS) | growth (SNB-19 CNS) | growth (U251 CNS) | growth (PC-3 prostate) | growth (SK-MEL-5 melanoma) | growth (UACC-62 melanoma) | growth (LOX IMVI melanoma) | growth (SK-MEL-28 melanoma)
CCn1ccnc1C(=O)/C=C/c1ccc(CC(=O)Nc2ccc(F)cc2)cc1 | -24.8% (active) | 7.76% (active) | 92.4% | 25.9% | 26% | 5% (active) | 22.2% | 1.75% (active) | 83.5% | 75.5% | 13.2% | -27.6% (active) | 6.23% (active) | 14.9% | 10.5% | 33% | 29.3% | 55.6% | 13.9% | 79.8%
CCc1c(Nc2ccc(C)cc2)nc(N)[nH]c1=O | 111% | 94.7% | 98.6% | 94.7% | 109% | 102% | 98.3% | 101% | 102% | 100% | 103% | 100% | 87% | 98.9% | 101% | 95.4% | 102% | 87.2% | 105% | 101%
CC(=O)[C@@H]1CC[C@]2(C(=O)n3ccnc3)CC[C@]3(C)[C@H](CC[C@@H]4[C@@]5(C)Cc6c([nH]c7ccccc67)C(C)(C)[C@@H]5CC[C@]43C)[C@@H]12 | 98.5% | 67.7% | 102% | 90.7% | 106% | 90.8% | 82.8% | 97% | 97.1% | 96.1% | 87.7% | 81.2% | 101% | 88.4% | 87.7% | 63.7% | 94.3% | 94.1% | 87.2% | 96%
CC(C)C1C2=C(NCCN1C(=O)Cc1ccccc1)C(C)(C)N(Cc1ccccc1)C2=O (stereo not given) | 104% | 96.5% | 98.3% | 98.2% | 98.3% | 102% | 99.5% | 107% | 96.7% | 103% | 95.4% | 109% | 85.3% | 96.8% | 103% | 93.2% | 104% | 92.4% | 101% | 104%
Cc1cc(C)n(Nc2nc3ccccc3[nH]c2=O)c(=O)c1C#N | 101% | 94.3% | 91.7% | 80.6% | 97.9% | 92.9% | 95.6% | 87.2% | 97.6% | 98.8% | 102% | 110% | 79.5% | 93.1% | 95.4% | 94.8% | 95.3% | 94.8% | 91.5% | 104%
CCCCCCOc1ccc(/C=N/Nc2cc(C)nc3ccc(Br)cc23)cc1 | -82.9% (active) | -64.5% (active) | -82.3% (active) | -88.9% (active) | -97.3% (active) | -1.78% (active) | -83.3% (active) | -84.8% (active) | 117% | -44.4% (active) | -83.5% (active) | -65.5% (active) | -94.5% (active) | -73.7% (active) | -64.8% (active) | -73% (active) | 47.3% | 25.8% | -94.1% (active) | -81.9% (active)
C=C(C)[C@@H]1CC[C@]2(C(=O)O)CC[C@]3(C)[C@H](CC[C@@H]4[C@@]5(C)C[C@@H](CC#Cc6ccc(Br)cc6)C(=O)C(C)(C)[C@@H]5CC[C@]43C)[C@@H]12 | 40% | 42.8% | -19.9% (active) | 0.351% (active) | 52.6% | 72.1% | 58.9% | 61.1% | 52.7% | 5.57% (active) | 65.6% | 30.7% | 70.9% | 40.7% | 3.58% (active) | 28.7% | 68.6% | -29% (active) | 52% | -35.5% (active)
CCNC(=S)NNC(=O)c1cc2ccc1CCc1ccc(cc1)CC2 | 103% | 100% | 101% | 100% | 109% | 95.4% | 93.2% | 101% | 109% | 95% | 96.7% | 104% | 89.8% | 100% | 101% | 91.1% | 96.7% | 93.4% | 102% | 101%
O=S(=O)(c1ccc(N/N=C\c2ccccc2)cc1)c1ccc(N/N=C/c2ccccc2)cc1 | 69% | 79.9% | 55.4% | 49.4% | 72.8% | 75.1% | 58.2% | 65.9% | 80.5% | 76.7% | 88.7% | 54.7% | 87% | 81.4% | 66.6% | 55.7% | 74.7% | 70.8% | 63.4% | 75.6%
O=C(N=Nc1c(O)[nH]c2ccc(F)cc12)c1cc2ccccc2[nH]1 | 95.9% | 91.7% | 99.8% | 95.1% | 104% | 88.3% | 100% | 99.8% | 106% | 94.9% | 96% | 109% | 99.6% | 97.7% | 94.7% | 103% | 99.7% | 96.1% | 97.3% | 110%
O=C1Nc2ccccc2/C1=N/c1nc(-c2ccc(Cl)cc2)cs1 | 75.3% | 48.5% | 81.4% | 67.8% | 64.7% | 54.1% | 81.5% | 84.5% | 48.9% | 67.8% | 71.2% | 46.3% | 90.8% | 75.1% | 53.8% | 35.2% | 76.7% | 61% | 68.9% | 84.4%
COc1cc2nc(-c3ccc(C(F)(F)F)cc3)cc(OCCN3CCC(O)CC3)c2cc1OC | 58.8% | 61.3% | 83.6% | 49.1% | 61.2% | 70% | 80.4% | 76.8% | 92.3% | 25.2% | 53.8% | 47% | 58.1% | 89% | 69.2% | 71.8% | 68% | 84.5% | -20.6% (active) | 80.7%
O=C(Cc1ccc(/C=C/C(=O)c2ncc[nH]2)cc1)Nc1ccc(C(F)(F)F)cc1 | 16.5% | 4.21% (active) | 86.2% | 32.5% | 34% | 14.4% | 22.9% | -10.1% (active) | 82.1% | 25.1% | -51.6% (active) | -32.5% (active) | 43.6% | 15.3% | -88.8% (active) | 36.6% | 47.7% | 46.5% | -80% (active) | 67.3%
O=C(Nc1nc2ccc(S(=O)(=O)Nc3ccc(C4(C(F)(F)F)CC4)cc3)cc2[nH]1)c1cnccn1 | 30.4% | 21.4% | 37.3% | 59.2% | 28.6% | 34.3% | 33.4% | 5.95% (active) | 48.5% | 34.7% | 29.5% | 15.6% | -27.1% (active) | 40.3% | 38% | 27.7% | 26.1% | 40% | 38.3% | 57.2%
O=C1C(=O)c2c(nc3ncccn23)-c2ccccc21 | -96.8% (active) | -43.5% (active) | -96.9% (active) | -55.3% (active) | -97.2% (active) | -70.8% (active) | -97.8% (active) | -98.3% (active) | -95.4% (active) | -87% (active) | -67.2% (active) | -17.2% (active) | -92.8% (active) | -88% (active) | -84% (active) | -4.28% (active) | -99.4% (active) | -92.8% (active) | -88% (active) | -85.7% (active)
